In PubChem BioAssay (Tox21):
A number with no mark means an inactive call. Calls of active or inactive are those of the source. Calls follow the shape of the dose curve; as a rule, active = well fitted curve in the direction sought with a large enough effect in the repeat runs; inconclusive = weak or mixed curves; inactive = flat fitted curve, though single readings scatter.

Assay: qHTS assay to test for compound auto fluorescence at 535 nm (green) in HepG2 cell free culture (AID 720686)
Details: Cell-free medium, green autofluorescence 485/535 nm; series mostly up to 91.3 µM
% is scaled to controls: 0 for no effect and ±100 for the full control effect.

Row | Structure (SMILES) | outcome | fluorescence, % of fluorescein control
1 | CCC1(CCC(C)C)C(=O)NC(=O)NC1=O | inactive | –
2 | C=CCN1C[C@H](C)N([C@H](c2ccc(C(=O)N(CC)CC)cc2)c2cccc(OC)c2)C[C@H]1C | inactive | –
3 | O=C(NC(=O)c1cc(F)c(F)cc1Cl)Nc1cc(F)ccc1N1CCC(C(=O)O)CC1 | inactive | –
4 | [Cl-].[Cl-].[Hg+2] | inactive | –
5 | CC(=O)OC(c1ccccc1)C(Cl)(Cl)Cl (configuration not stated) | inactive | –
6 | Cc1ncc(C[n+]2csc(CCO)c2C)c(N)n1 | inactive | –
7 | CN1CC[C@]23c4c5ccc(O)c4O[C@H]2[C@@H](O)C=C[C@H]3[C@H]1C5 | inactive | –
8 | Nc1c(Br)cc(Br)c2c1C(=O)c1ccccc1C2=O | – | -0.0249% [at 18.6 µM]
9 | CCC(C)(C)O | inactive | –
10 | CC(C)(C)N(NC(=O)c1ccc(Cl)cc1)C(=O)c1ccccc1 | inactive | –
11 | O=[N+]([O-])c1cc(Cl)c(Cl)cc1Cl | inactive | –
12 | CN(C)c1ccc(N=O)cc1 | inactive | –
13 | CC1(C)[C@H](C(=O)O[C@H](C#N)c2cccc(Oc3ccccc3)c2)[C@@H]1C=C(Br)Br | inactive | –
14 | CC(=O)NNc1ccccc1 | inactive | –
15 | CCCN(CCOc1c(Cl)cc(Cl)cc1Cl)C(=O)n1ccnc1 | inactive | –
16 | Nc1ccccc1C(=O)OCCc1ccccc1 | inactive | –
17 | O=C(O)COc1cc(Cl)c(Cl)cc1Cl | inactive | –
18 | NP(N)(=O)NC(=O)c1ccc(F)cc1 | inactive | –
19 | CN1C(=O)CN=C(c2ccccc2)c2cc([N+](=O)[O-])ccc21 | inactive | –

Row | Structure (SMILES) | outcome | fluorescence, % of fluorescein control
20 | O=S(=O)(c1ccccc1)c1ccccc1 | inactive | –
21 | CCNC(=O)NC(=O)/C(C#N)=N/OC | inactive | –
22 | O=C(O)CCCOc1ccc(Cl)cc1Cl | inactive | –
23 | C[Si](Cn1cncn1)(c1ccc(F)cc1)c1ccc(F)cc1 | inactive | –
24 | C[C@]12C=CC3=C4CCC(=O)C=C4CC[C@H]3[C@@H]1CC[C@@H]2O | inactive | –
25 | FC(Cl)(Cl)C(F)(Cl)Cl | inactive | –
26 | O=C(O)C(F)(F)C(F)(F)C(F)(F)C(F)(F)C(F)(F)C(F)(F)C(F)(F)C(F)(F)F | inactive | –
27 | CCC1(C2=NCCN2)Cc2ccccc2O1 (configuration not stated) | inactive | –
28 | O=C(O)C(O)C(O)C(=O)O (configuration not stated) | inactive | –
29 | Nc1ccc2c(c1)Cc1ccccc1-2 | inactive | –
30 | CC(Oc1cc(Cl)c(Cl)cc1Cl)C(=O)O (configuration not stated) | inactive | –
31 | CN1C[C@H](C(=O)N[C@]2(C)O[C@@]3(O)[C@@H]4CCCN4C(=O)[C@H](Cc4ccccc4)N3C2=O)C=C2c3cccc4[nH]cc(c34)C[C@H]21 | inactive | –
32 | C=C(C)C(=O)OCCCCOC(=O)C(=C)C | inactive | –
33 | Cc1ccc(N)c(C)c1 | inactive | –
34 | COP(=O)(OC)OC(Br)C(Cl)(Cl)Br (configuration not stated) | inactive | –
35 | CC[N+]1(CCOC(=O)C(O)(c2ccccc2)c2ccccc2)CCCCC1 | inactive | –
36 | O=CC=O | inactive | –
37 | C[CH2][Hg][S]c1ccccc1C(=O)O | inactive | –
38 | O=P(OCC(Br)CBr)(OCC(Br)CBr)OCC(Br)CBr (configuration not stated) | inactive | –

Assay: qHTS assay to test for compound auto fluorescence at 460 nm (blue) in HepG2 cells (AID 720687)
Details: autofluorescence 405/460 nm, 1 h; series mostly up to 91.3 µM
How it was run: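 Blue-channel autofluorescence (Ex/Em 405/460 nm, triamterene-equivalent) was measured after 1 hr compound exposure at 37 C, 5% CO2. Cells were HepG2, plated overnight at 37 C in MEM plus 10% FBS.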

Row | Structure (SMILES) | outcome | fluorescence, % of fluorescent control
39 | CCC1(CCC(C)C)C(=O)NC(=O)NC1=O | inactive | –
40 | C=CCN1C[C@H](C)N([C@H](c2ccc(C(=O)N(CC)CC)cc2)c2cccc(OC)c2)C[C@H]1C | inactive | –
41 | O=C(NC(=O)c1cc(F)c(F)cc1Cl)Nc1cc(F)ccc1N1CCC(C(=O)O)CC1 | inactive | –
42 | [Cl-].[Cl-].[Hg+2] | inactive | –
43 | CC(=O)OC(c1ccccc1)C(Cl)(Cl)Cl (configuration not stated) | inactive | –
44 | Cc1ncc(C[n+]2csc(CCO)c2C)c(N)n1 | inactive | –
45 | CN1CC[C@]23c4c5ccc(O)c4O[C@H]2[C@@H](O)C=C[C@H]3[C@H]1C5 | inactive | –
46 | Nc1c(Br)cc(Br)c2c1C(=O)c1ccccc1C2=O | – | -0.122% [at 18.6 µM]
47 | CCC(C)(C)O | inactive | –
48 | CC(C)(C)N(NC(=O)c1ccc(Cl)cc1)C(=O)c1ccccc1 | inactive | –
49 | O=[N+]([O-])c1cc(Cl)c(Cl)cc1Cl | inactive | –
50 | CN(C)c1ccc(N=O)cc1 | inactive | –
51 | CC1(C)[C@H](C(=O)O[C@H](C#N)c2cccc(Oc3ccccc3)c2)[C@@H]1C=C(Br)Br | inactive | –
52 | CC(=O)NNc1ccccc1 | inactive | –
53 | CCCN(CCOc1c(Cl)cc(Cl)cc1Cl)C(=O)n1ccnc1 | inactive | –
54 | Nc1ccccc1C(=O)OCCc1ccccc1 | inactive | –
55 | O=C(O)COc1cc(Cl)c(Cl)cc1Cl | inactive | –

Row | Structure (SMILES) | outcome | fluorescence, % of fluorescent control
56 | NP(N)(=O)NC(=O)c1ccc(F)cc1 | inactive | –
57 | CN1C(=O)CN=C(c2ccccc2)c2cc([N+](=O)[O-])ccc21 | inactive | –
58 | O=S(=O)(c1ccccc1)c1ccccc1 | inactive | –
59 | CCNC(=O)NC(=O)/C(C#N)=N/OC | inactive | –
60 | O=C(O)CCCOc1ccc(Cl)cc1Cl | inactive | –
61 | C[Si](Cn1cncn1)(c1ccc(F)cc1)c1ccc(F)cc1 | inactive | –
62 | O=C(O)C(F)(F)C(F)(F)C(F)(F)C(F)(F)C(F)(F)C(F)(F)C(F)(F)C(F)(F)F | inactive | –
63 | CCC1(C2=NCCN2)Cc2ccccc2O1 (configuration not stated) | inactive | –
64 | O=C(O)C(O)C(O)C(=O)O (configuration not stated) | inactive | –
65 | Nc1ccc2c(c1)Cc1ccccc1-2 | inactive | –
66 | CC(Oc1cc(Cl)c(Cl)cc1Cl)C(=O)O (configuration not stated) | inactive | –
67 | CN1C[C@H](C(=O)N[C@]2(C)O[C@@]3(O)[C@@H]4CCCN4C(=O)[C@H](Cc4ccccc4)N3C2=O)C=C2c3cccc4[nH]cc(c34)C[C@H]21 | inactive | –
68 | C=C(C)C(=O)OCCCCOC(=O)C(=C)C | inactive | –
69 | Cc1ccc(N)c(C)c1 | inactive | –
70 | COP(=O)(OC)OC(Br)C(Cl)(Cl)Br (configuration not stated) | inactive | –
71 | C[CH2][Hg][S]c1ccccc1C(=O)O | inactive | –
72 | O=P(OCC(Br)CBr)(OCC(Br)CBr)OCC(Br)CBr (configuration not stated) | inactive | –
